Screening data from PubChem BioAssay.
Hits are enriched below; roughly 7.9% of the tested compounds scored in any of these assays.
HT1080 IDH1KD tx – HT-1080 IDH1 knockdown cell toxicity (counter line); HT-1080 IDH1 knockdown viability, ATP luminescence, 48 h; Potency, µM (series often up to 46.1 µM), hits mostly cytotoxic; 360,000 compounds, 2% hits; AID 686971
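After a 2 h attachment period, IDH1KD HT-1080 cells took pin-transferred compound for 48 h at 37 °C; ATP-based luminescence after 10 min room-temperature reagent incubation reported viability.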
MCF10A rerep – inducers of DNA re-replication in MCF 10A breast cells; 350,000 compounds, 2.9% hits; Potency, µM (doses to about 46.1 µM), usual class: activators; AID 624296; MCF 10A DNA re-replication, Hoechst nuclear intensity, 48 h; further: nearly all actives have a fitted effect of over 50% in size
SW480 rereplic – induces DNA re-replication in SW480 colon adenocarcinoma cells. SW480 DNA re-replication, Hoechst DNA content imaging, 48 h. Potency, µM (doses to about 46.1 µM), usual class: activators. 340,000 compounds, 1.8% hits; further: nearly all actives have a fitted effect of over 55% in size
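SW480 cells exposed to compounds for 48 hr at 37 C, 5% CO2, then Hoechst-stained 40 min. Nuclear DNA content imaged by fluorescence scanning (405 nm excitation, 500-530 nm emission); re-replication scored as increased high-intensity nuclei.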
HT1080NT lethal – kills 2HG-producing HT-1080-NT fibrosarcoma cells | Potency, µM (highest dose often 46.1 µM), actives largely listed as cytotoxic | AID 686970 | HT-1080-NT fibrosarcoma viability, CellTiter-Glo ATP luminescence, 48 h | 360,000 compounds, 1.6% hits;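 further: NT is the 2HG producing partner of a matched IDH1 knockdown line; nearly all actives have a fitted effect of over 55% in size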
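A 48-hour cytotoxicity screen used HT-1080-NT cells plated 2 hours before compound delivery. ATP-based CellTiter-Glo luminescence measured viability, normalized to DMSO and no-cell controls.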
KB-3-1 tox – KB-3-1 parental cell cytotoxicity. KB-3-1 viability, CellTiter-Glo ATP luminescence, 72 h. Potency, µM (top dose mostly 46.1 µM), hits mostly cytotoxic. 400,000 compounds, 1.4% hits. AID 1347075; further: nearly all actives have a fitted effect of over 60% in size
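Cells are dispensed, compounds pinned in, plates held at 37 °C for 72 h, then CellTiter-Glo is added and luminescence read after 10 minutes. Cell line: parental KB-3-1 in phenol-red-free DMEM, 10% FBS.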
KB-V1 MDR tox – KB-V1 MDR subline cytotoxicity | AID 1347076 | 400,000 compounds, 3.4% hits | Potency, µM (top dose mostly 46.1 µM), usual class: cytotoxic | KB-V1 MDR cells viability, CellTiter-Glo, 72 h; further: nearly all actives have a fitted effect of over 60% in size
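KB-V1 MDR subline cells in DMEM (phenol-red free, 10% FBS) exposed to compounds in qHTS concentration series for 72 h at 37 degrees C. Viability read by CellTiter-Glo luminescence; concentration-effect curves fitted after normalization and correction.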
A number is an active result; - = inactive; ? = inconclusive; . = not tested or not shown. The call rests on the fitted dose curve; in most records, active means well fitted curve in the direction sought with a large enough effect; inconclusive means small, poorly fitted or top-dose-only effect, or another doubt; inactive means no such curve, though single readings can be large; an effect the other way counts as inactive or inconclusive.

SMILES	HT1080 IDH1KD tx	MCF10A rerep	SW480 rereplic	HT1080NT lethal	KB-3-1 tox	KB-V1 MDR tox
COc1cccc(CNC(=O)CN(c2ccc(C)cc2)S(=O)(=O)N(C)C)c1OC	.	.	.	.	-	-
COc1ccc(-c2oc3ccc(N4CCOCC4)cc3c2C#CCO)cc1	?	18µM	?	?	?	?
Oc1ccc(Nc2nc(N3CCCC3)c3ccccc3n2)cc1	?	?	?	?	9.2µM	-
O=Cc1ccc(I)cc1	.	.	.	.	-	-
Cc1nn(-c2ccccc2)c2c1N(CCCC(=O)NCc1ccc(N(C)C)cc1)C(=O)CS2	.	.	.	.	-	-
CN(C)S(=O)(=O)c1ccc2nnn(OCC(=O)NC34CC5CC(CC(C5)C3)C4)c2c1	-	-	-	-	-	3.66µM
NC(=O)c1sc2nc3c(c(-c4ccco4)c2c1N)CCC3	-	-	-	-	-	?
CCOC(=O)c1nc2ccc(C)cc2c2c1C1CC(c3c(Cl)cccc31)N2C(=O)OCc1ccccc1 (stereo not given)	-	.	.	-	?	?
Fc1ccc(CSc2nnc(-c3cnccn3)n2Cc2ccco2)cc1	-	-	-	-	-	-
CCn1cc(C(=O)NCc2ccccc2Cl)c(=O)c2cc(S(=O)(=O)N3CCCCCC3)ccc21	.	.	.	.	-	?
Cc1cccc(Cn2c(=O)n(Cc3ccccc3)c(=O)c3c2c2cc(C)ccc2n3C)c1	.	.	.	.	-	-
Cc1oc(-c2ccc(Cl)cc2)cc1C(=O)/C(C#N)=C/Nc1ccccc1	-	13µM	-	-	-	-
O=C(CSc1ccc2c(c1)OCCO2)Nc1ncc(Cl)cc1Cl	-	-	-	-	-	21µM
CC1=NN(C(=O)c2ccc(Cn3nc(C)c([N+](=O)[O-])c3C)cc2)C(O)(C(F)(F)F)C1 (stereo not given)	1.8µM	?	-	4.5µM	-	9.2µM
O=C1NC(=S)SC1=Cc1ccc(Cl)cc1	?	9.2µM	?	-	-	-
Clc1nc(NCC2CCCO2)c2[nH]cnc2n1 (stereo not given)	.	.	.	.	?	-
CN(C)CCNc1cc(N2CCN(C)CC2)ncn1	.	.	.	.	-	-
Cc1ccc(OCC(=O)N(Cc2ccccc2)C(C)(C)C)c([N+](=O)[O-])n1	-	-	-	-	-	23µM
Cc1cccc(OCC(=O)Nc2ccc(S(=O)(=O)N(Cc3ccccc3)c3ccccc3)cc2)c1	.	.	.	.	-	-
OC(Cc1ccccc1Br)c1ncc(-c2ccc(Cl)cc2)[nH]1 (stereo not given)	20.6µM	.	.	?	-	?
COc1cc(NC(=O)Cn2nc(C(F)(F)F)c(Br)c2C)cc([N+](=O)[O-])c1	-	-	-	-	-	18µM
Cc1cc(Nc2cccc(F)c2)n2nc(-c3ccco3)nc2n1	.	.	.	.	-	-
COc1ccc(/C=C/C(=O)NC(=S)NNC(=O)c2cccs2)cc1	?	10.3µM	23.1µM	?	?	?
O=C(O)CCN1C(=O)/C(=C\c2ccncc2)SC1=S	-	-	-	-	-	-
O=C1OCCN1C(=O)[C@H]1[C@H](c2ccccc2)C(c2cccc(Cl)c2)=NN1c1ccc(Br)cc1	-	?	2.1µM	-	-	-
SMILES	HT1080 IDH1KD tx	MCF10A rerep	SW480 rereplic	HT1080NT lethal	KB-3-1 tox	KB-V1 MDR tox
CC1(C)C(O)=C(c2nc3ccccc3[nH]2)C(=N)N1c1ccccc1	?	?	9.2µM	?	?	?
CCc1cccc(C)c1NC(=O)CSc1nnc(CCCOc2ccc(Cl)cc2Cl)n1C	?	-	-	-	18µM	4.6µM
COc1cccc(/C=C/C(=O)c2cccc([N+](=O)[O-])c2)c1OC	?	?	?	23µM	-	?
Clc1ccc(SCCCCN2CCNCC2)cc1	?	2.9µM	?	?	-	-
Cn1ccc2cc(S(=O)(=O)N3CCCC(C(=O)NCc4ccc(F)cc4)C3)ccc21 (stereo not given)	.	.	.	.	-	-
Cc1cc(C)c2cc(C(O)c3nnnn3Cc3ccccc3)c(=O)[nH]c2c1 (stereo not given)	-	2.6µM	4.6µM	-	-	-
COc1ccc(-c2csc(-c3ccc(O)cc3)n2)cc1	1.6µM	15µM	7.3µM	5.2µM	4.1µM	2.6µM
COc1ccc(NC(=O)c2oc3ccccc3c2C)c(OC)c1	-	-	-	-	?	21µM
Cc1ccc2nc3c(cc(C(=O)NCC4CCCO4)c(=N)n3CCCOC(C)C)c(=O)n2c1 (stereo not given)	-	?	?	-	-	-
CC(C)(C)S(=O)N1Cc2cc(C(=O)NCc3ccc4c(c3)OCO4)nc(-c3cccc(-c4cc5ccccc5o4)c3)c2[C@@H]1CCO (stereo not given in full)	?	.	.	23.1µM	?	-
CCOC(=O)c1ccc(S(=O)(=O)Nc2ccc3cn[nH]c3c2)cc1	-	-	-	-	?	18.4µM
